Compounds with a hit are over-represented: about 6.5% of the library has one in this group of screens.
MARV entry inh – inhibitors of Marburg virus binding or cell entry; Marburg virus pseudotyped entry inhibition, cell reporter; Potency, µM (doses to about 37.8 µM), inactives show at the top dose activity change, negative = inhibition, hits mostly inhibitors; hit rate 1.8% among 300,000; calls by dose curve; tested in HEK293 cells; further: potency means the concentration at half of the fitted maximal effect
FMDV inh – antivirals against foot and mouth disease virus | FMDV antiviral cell-based qHTS | Potency, µM (top dose mostly 57.9 µM), inactives show at the top dose activity change, negative = inhibition, most hits filed as inhibitors | hit rate 1.2% among 410,000 | AID 1159524; calls by dose curve; tested in HEK293T cells; further: read-out not given here; potency means the concentration at half of the fitted maximal effect; nearly all actives have a fitted effect of over 45% in size
VACV mCherry inh – vaccinia inhibition (mCherry reporter) | Vaccinia virus mCherry reporter infection, fluorescence | Potency, µM (highest dose often 36.5 µM), without a hit: top-dose activity change, negative = inhibition, most hits filed as inhibitors | hit rate 0.63% among 310,000; calls by dose curve; tested in A549 cells; further: potency means the concentration at half of the fitted maximal effect; nearly all actives have a fitted effect of over 35% in size
VACV Venus inh – inhibitors of vaccinia virus (Venus reporter) | hit rate 0.46% among 330,000 | Potency, µM (series often up to 36.5 µM), inactives show at the top dose activity change, negative = inhibition, most hits filed as inhibitors | Vaccinia virus Venus reporter expression, fluorescence; calls by dose curve; tested in A549 cells; further: potency means the concentration at half of the fitted maximal effect; nearly all actives have a fitted effect of over 30% in size
HCMV inh – human cytomegalovirus inhibition | HFF cells, HCMV-luciferase reporter, 72 h; hits give low values | activity change, negative = inhibition, % at 57.5 µM | hit rate 4.5% among 410,000; in the data active means activity change below about -60%; inconclusive means no clear call, values can overlap the other calls; inactive means above about -39%
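Screen run at 2 compound doses on HFFs infected with reporter HCMV, MOI 1 PFU/cell. Luciferase activity from cell lysates at 72 h post infection gave inhibition relative to buffer-only and Salinomycin wells.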
Lassa entry inh – Lassa virus entry inhibition | Lassa virus pseudotype entry inhibition, cell reporter | hit rate 1.2% among 300,000 | Potency, µM (highest dose often 37.9 µM), inactives show at the top dose activity change, negative = inhibition, hits mostly inhibitors; calls by dose curve; tested in HEK293 cells; further: potency means the concentration at half of the fitted maximal effect; nearly all actives have a fitted effect of over 50% in size
* hit, by the source's call; i = inactive; ? = inconclusive; nt = not tested or not shown; [ ] = another dose, or the depositor's remark. On the % scale 0 is the no-effect control and ±100 the full control effect.

SMILES	MARV entry inh	FMDV inh	VACV mCherry inh	VACV Venus inh	HCMV inh	Lassa entry inh
Cc1ccc(S(=O)(=O)Nc2ccc(O)c(Sc3ncn[nH]3)c2)cc1	10.6%	-7.1%	?	-6.5%	-3.1	18.1%[46.1 µM]
Cc1cccc(Sc2c([N+](=O)[O-])ncn2C)n1	-22.1%	-11.7%	nt	nt	20.2	-2.8%
CCOc1ccc(N2C(=O)NC(=O)/C(=C\c3ccccc3[N+](=O)[O-])C2=O)cc1	nt	-24.1%	nt	nt	8.3	nt
C=CS(=O)(=O)N(Cc1ccc(Cl)c(Cl)c1)C[C@@H](O)CO	nt	-7.6%	0.282µM*	0.0501µM*	nt	?
Cc1ccc(Cl)cc1N1CCN(C(=O)c2ccc(CS(=O)(=O)c3ccc(Br)cc3)o2)CC1	?	?	4.5%	-10.6%	-68.0*	-0.8%[46.1 µM]
COc1ccccc1-n1cc(C(=O)NCCN2Cc3ccccc3OC(c3ccsc3)C2)cn1 (stereo not given)	nt	-9.3%	-17.1%	0.5%	nt	nt
COc1ccc(CNC(=O)c2cc3ccccc3o2)cc1OC	2.0%[46.1 µM]	2.8%	2.0%	-16.8%	-18.1	?
COc1ccc(CC(=O)Nc2nc(C)cs2)cc1	?	40.9%	-14.2%	-1.6%	46.3	-3.8%
Cc1ccsc1C(=O)C1CCCN(Cc2ccccc2O)C1 (stereo not given)	-7.3%[14.2 µM]	-29.1%	-10.8%	-5.9%	0.0	-17.5%
Cc1cnc(CNC(=O)c2c3n(c(C)cc2=O)-c2ccccc2SC(c2ccsc2)C3)cn1 (stereo not given)	nt	-15.1%	-11.7%	-10.4%	nt	nt
CC(OC(=O)/C=C/c1ccc2ccccc2n1)C(=O)N(C)c1ccccc1 (stereo not given)	nt	-25.8%	nt	nt	-34.9	nt
CCc1nc(Cl)c(C#N)c2c1CCCC2	?	-19.5%	i	-8.9%	-87.6*	17.2%[46.1 µM]
c1ccc2sc(C3CCN(Cc4nnnn4Cc4ccc5c(c4)OCO5)CC3)nc2c1	?	20µM*	?	?	?	?
c1ccc(-n2cnc3cc(NCc4ccco4)ccc32)cc1	-1.9%[46.1 µM]	64.8%	-27.4%	?	-86.3*	?
O=c1c2ccccc2nc(/C=C/c2ccccc2)n1-c1ccccc1O	?	-13.9%	-9.1%	-11.7%	-94.9*	?
Cc1cc(=O)[nH]c(SCC(=O)Nc2ccc(S(N)(=O)=O)cc2)n1	0.4%[46.1 µM]	0.2%	i	2.4%	-61.4*	0.2%[46.1 µM]
O=C(NCc1nc2ccccc2[nH]1)C1=C[C@H](C2CCCCC2)C[C@H](OCc2ccc(CO)cc2)O1	nt	-46.4%	-3.6%	?	-70.2*	nt
COc1cc(C(=O)NN=Cc2ccc(N(CCCl)CCCl)cc2)cc(OC)c1OC	?	-19.0%	-11.8%	-24.0%	-16.9	?
COCCN1CCN(C(=O)c2cnn(-c3ncc4c(n3)-c3ccc(OC)cc3CC4)c2C2CC2)CC1	nt	-21.6%	-20.5%	-12.3%	nt	nt
O=C(NC1CCCN(Cc2ccc(Cl)cc2)C1)c1cnc2ccccn2c1=O (stereo not given)	?	-28.6%	-17.3%	-23.1%	-64.9*	?
Cc1ccc(C)c(N2CCN(C(=O)C3CCN(c4nc(C)cc(C)n4)CC3)CC2)c1	?	17.8µM*	nt	nt	2.4	-9.8%
CC(CN1c2ccccc2Sc2ccccc21)N(C)C (stereo not given)	1.12µM*	-6.8%	-18.2%	-15.0%	6.4	?
COc1ccc(C2CC3(CC(C)(C)NC(SC)=N3)Oc3cc(O)cc(C)c32)cc1 (stereo not given)	10µM*	-25.1%	?	-23.6%	-76.2*	18.4µM*
COC1CCC(c2nnsc2N2C(=O)C3=C(CCCC3)C2=O)CC1 (stereo not given)	10.1%[46.1 µM]	nt	nt	nt	nt	nt
C/C(CC(=O)Nc1cc(C)ccn1)=N\NC(=O)c1cccc(C)c1O	?	50.6%	?	-29.6%	-98.0*	?
C=CCOc1c(Cl)cc(CNCCCN2CCOCC2)cc1OC	10µM*	4.6%	-3.0%	-6.2%	-9.6	13.1%[46.1 µM]
CCC(C)Sc1ccc(-c2nc3ccc(C)cn3c2NCc2ccccc2)cc1 (stereo not given)	nt	24.7%	?	?	47.8	nt
O=C1N[C@@H](Cc2ccccc2)C(=O)N2[C@H]1CSCCS2(=O)=O	nt	nt	nt	nt	0.6	-20.4%[46.1 µM]
COc1cc2c(cc1OC)C1O[C@](CCCCN3C(=O)c4ccccc4C3=O)(C2)OC2=C1C(=O)CC(C)(C)C2	-8.8%[14.2 µM]	nt	nt	nt	nt	nt
O=C(Nc1ccc(F)cc1)Nc1cccc(Br)c1	nt	25.6%	nt	nt	-87.6*	nt
